Screens from PubChem BioAssay.
An excerpt weighted towards active compounds, which were near 1.5% of everything screened.
mIDH1 inhibitor = inhibitors of human mutant IDH1 R132H; O75874; IDH1-R132H enzyme, NADPH consumption, diaphorase/resazurin fluorescence; Potency, µM (series often up to 76.6 µM), for the others: at the highest dose activity change, negative = inhibition, hits mostly inhibitors; hit rate 0.093% among 390,000; note: potency is the fitted concentration of half-maximal effect; nearly all actives have a fitted effect of over 65% in size
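IDH1-R132H (0.5 ug/mL) preincubated 30 min with compound, then NADPH (0.016 mM) and alpha-KG (2 mM) added; 80 min at RT, pH 7.5. Remaining NADPH coupled via diaphorase/resazurin to fluorescence (540/590 nm); concentration-response curves normalized to no-enzyme control.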
Eya2 phos inh = blocks the phosphatase activity of human Eya2. Potency, µM (highest dose often 76.9 µM), for the others: at the top dose activity, negative = inhibition, hits mostly inhibitors. AID 488837. hit rate 0.006% among 330,000. O00167. recombinant Eya2, OMFP fluorescence dephosphorylation (OMFP is methylfluorescein phosphate); note: potency is the fitted concentration of half-maximal effect
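Eya2 protein (added as 0.2 uM solution) was preincubated with compound for 10 min at ambient temperature in 50 mM HEPES pH 7.5, 50 mM NaCl, 5 uM MgCl2, 0.05% BSA, 1 mM DTT. OMFP (added at 50 uM) then reacted 10 min; fluorescence read at 485/525 nm.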
TrxR1 substrate = substrates of rat thioredoxin reductase 1; O89049; purified TrxR1 substrate turnover, NADPH consumption readout; Potency, µM (series often up to 114 µM), for the others: at the highest dose activity change, negative = substrate turnover; hit rate 0.01% among 390,000; AID 588456; note: potency is the fitted concentration of half-maximal effect; nearly all actives have a fitted effect of over 50% in size
Target sequence (O89049 whole entry, looked up): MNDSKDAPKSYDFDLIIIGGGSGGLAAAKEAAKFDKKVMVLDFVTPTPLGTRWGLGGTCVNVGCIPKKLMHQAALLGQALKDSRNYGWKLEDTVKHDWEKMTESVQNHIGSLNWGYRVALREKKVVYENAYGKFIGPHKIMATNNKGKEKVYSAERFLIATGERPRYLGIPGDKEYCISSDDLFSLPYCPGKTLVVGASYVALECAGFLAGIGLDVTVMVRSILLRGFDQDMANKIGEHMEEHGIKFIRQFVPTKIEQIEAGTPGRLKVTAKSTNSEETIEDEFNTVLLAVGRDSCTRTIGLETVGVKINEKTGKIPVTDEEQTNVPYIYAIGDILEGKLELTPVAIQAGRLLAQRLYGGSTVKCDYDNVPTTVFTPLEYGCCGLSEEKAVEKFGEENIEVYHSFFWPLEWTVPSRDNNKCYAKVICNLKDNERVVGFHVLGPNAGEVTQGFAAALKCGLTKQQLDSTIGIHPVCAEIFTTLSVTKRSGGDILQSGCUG
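Rat TrxR1, dispensed at 90 nM, was prereduced with 400 uM NADPH (final) for 5 min at ~22 deg C, then incubated with compound 15 min before 400 uM selenite. A first-read NADPH fluorescence drop versus no-compound background flagged substrates.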
Coupling enz = coupling enzyme interference in Giardia aldolase counter-screen | coupling enzyme system counterscreen, AmpLite Red fluorescence | activity change, negative = inhibition, % at 58.2 µM, hits read low | AID 2472 | hit rate 0.67% among 290,000; in the data active = activity change below about -30%
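Fluorescence at 525 nm excitation and 598 nm emission measured inhibition of the coupled detection system without aldolase. Compounds (at 57.5 uM final) were preincubated 10 min at room temperature with coupling enzyme reagent before a 20 min substrate/AmpLite Red step.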
TrxR1 inh = rat TrxR1 inhibition. O89049. recombinant rTrxR1, NADPH fluorescence consumption, selenite substrate. Potency, µM (titrated, usually from 114 µM), for inactives: at the top dose activity change, negative = inhibition, hits mostly inhibitors. hit rate 1% among 390,000; note: potency is the fitted concentration of half-maximal effect; nearly all actives have a fitted effect of over 65% in size
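Rat TrxR1 (90 nM in the dispensed reagent) was pre-reduced with 400 uM NADPH for 5 min at room temperature, then incubated with compound for 15 min. After 400 uM selenite was added, NADPH fluorescence (Ex 340/Em 450 nm) was followed for 8 min.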
* = called active by the depositor; ? = inconclusive; · = no result given; ! = not active in a repeat; [ ] = another dose, or the depositor's remark. Unless noted, calls come from the whole dose curve; as a rule, active = well fitted curve in the direction sought with a large enough effect; inconclusive = small, poorly fitted or top-dose-only effect, or another doubt; inactive = no such curve, though single readings can be large; an effect the other way counts as inactive or inconclusive. % is set by controls: 0 for no effect and ±100 for the full control effect.

SMILES	mIDH1 inhibitor	Eya2 phos inh	TrxR1 substrate	Coupling enz	TrxR1 inh
CCN(C(=O)c1coc(=O)c(Br)c1)c1ccc2c(c1)OCO2	3%	18%	246%	-42*	-3%
Cc1cc(Nc2ccccc2Cl)n2nc(-c3ccco3)nc2n1	1%	·	5%[57.1 µM]	·	5%[57.1 µM]
CCN1CCN(C2=C(NS(=O)(=O)c3ccc(Br)cc3)C(=O)c3ccccc3C2=O)CC1	0%	2%	-5%	·	?
CC1=C(CC(=O)O)c2cc(F)ccc2/C1=C/c1ccc(S(C)=O)cc1 (centres undefined)	-15%	-21%	-4%	3	35µM*
Cc1ccc2c(C(=O)CNc3nc(C)c(C)s3)c(C)[nH]c2c1	·	·	-5%	·	6%
COC/C=C/C1=CC2=CC(=O)C(C)(OC(=O)C3CCCC3)C(=O)C2=CO1 (centres undefined)	-3%	3%	10%[57.1 µM]	3	13µM*
COc1cccc(NC(=O)CSc2ccc(-c3ccco3)nn2)c1	3%	10%	5%	·	28µM*
CCOC(=O)c1oc2ccccc2c1NC(=O)CCl	-9%	1%	-10%	1	22µM*
CC1=C(n2nnc3ccccc32)C(c2ccccc2)C(C#N)=C(N)O1 (centres undefined)	-8%	14%	3%	-42*	?
N#Cc1c(N(CCO)CCO)nc(N)c2c(N)nc3c(c12)CC(=O)N3CC1CCCO1 (centres undefined)	-6%	14%	65%	-38*	23%
O=S(=O)(c1ccc(NC(=S)N/N=C/c2ccc(N3CCOCC3)cc2)cc1)N1CCOCC1	0%	7%	12%	0	5%
CC(C)CC(=O)/C=C/n1c(=S)oc2ccccc21	6%	0%	-12%	1	6.3µM*
N#Cc1ncc(Br)cn1	·	·	8%	·	-16%
O=S1(=O)C2CC3OC2(CC3c2ccc(F)cc2)CN1Cc1ccc(Cl)cc1 (centres undefined)	·	·	-2%	-2	1%
COC(=O)C1=C(C)N(c2cccc3ccccc23)C(=O)C1	10%	-16%	0%	-11	25µM*
COc1ccccc1CCC(=O)O	·	·	1%	·	4%
CCOc1cc(/C=C2\C(=O)N(Cc3ccco3)C(C)=C2C(=O)OC)ccc1O	7%	6%	-9%	-14	22µM*
Cc1ccc(N2C(=O)CC(Sc3ccccc3C(=O)O)C2=O)c([N+](=O)[O-])c1 (centres undefined)	0%	-4%	-3%	5	79µM*
CC(=C\C(=O)O)/C(=C/c1ccc(C)o1)C(=O)O	6%	-4%	-5%	2	71µM*
O=[N+]([O-])c1ccccc1/C=C1\C=Cc2ccccc21	·	·	-3%	·	-17%
CC1(C)CC(=O)C2=C(C1)N(c1ccccc1)C(N)=C(C#N)C2c1cccnc1 (centres undefined)	-4%	0%	2%	-2	79µM*
O=C(C(Cl)c1ccccc1)N1CCCC1 (centres undefined)	2%	1%	6%[57.1 µM]	0	20µM*
C[C@@H]1C(=O)O[C@H]2[C@H](O)[C@@]34[C@H]5CC(C(C)(C)C)[C@]36[C@H](OC(=O)[C@H]6O)O[C@]4(C(=O)O5)[C@@]12O (some centres undefined)	·	·	·	4	·
O=C1N/C(=C\c2ccc(O)cc2)C(=O)c2ccccc21	0%	-7%	4%	-31*	?
O=C(NCCOc1ccccc1)O[C@@H]1C(=O)c2cc(Br)ccc2O[C@H]1c1ccc2c(c1)OCO2	·	·	·	-1	·
SMILES	mIDH1 inhibitor	Eya2 phos inh	TrxR1 substrate	Coupling enz	TrxR1 inh
N#CC1=C2SCN(c3ccc(F)cc3)CN2C(=O)CC1c1cccc(F)c1 (centres undefined)	1%	12%	6%[57.1 µM]	-14	-16%[57.1 µM]
COc1ccc(NC(=O)CSc2oc(-c3ccco3)nc2S(=O)(=O)c2ccc(C)cc2)c(OC)c1	-1%	·	2%[2.29 µM]	·	11%
Cc1ccc(S(=O)(=O)c2nc(S(C)(=O)=O)sc2N2CCC(C(N)=O)CC2)cc1	-9%	1%	-4%	1	-4%
COCc1[nH]c(=S)c(C#N)cc1C(=O)OC	8%	-7%	1%[57.1 µM]	0	14µM*
COc1cccc(-n2nnnc2S(C)(=O)=O)c1	-2%	-4%	5%	5	3.2µM*
CCCCC/C=C\C/C=C\CCCCCCCC(=O)NCCc1ccc(O)c(O)c1	·	·	·	3	·
CC(C)C[C@H](NC(=O)[C@H](CC(C)C)NC(=O)[C@H](CCC(N)=O)NC(=O)[C@H](CO)NC(=O)[C@@H]1CCCN1C(=O)[C@H](CO)NC(=O)[C@H](CO)NC(=O)[C@@H](NC(=O)[C@H](Cc1cnc[nH]1)NC(=O)[C@H](CCC(=O)O)NC(=O)[C@H](Cc1ccc(O)cc1)NC(=O)[C@H](CCCCN)NC(=O)[C@H](CCC(N)=O)NC(=O)[C@H](Cc1ccc(O)cc1)NC(=O)[C@H](CC(=O)O)NC(=O)[C@@H](NC(=O)[C@@H]1CCCN1C(=O)[C@H](CC(=O)O)NC(=O)[C@H](CC(N)=O)NC(=O)[C@H](CC(=O)O)NC(=O)CNC(=O)[C@H](CC(=O)O)NC(=O)[C@@H]1CCCN1C(=O)[C@H](CCC(N)=O)NC(=O)[C@H](Cc1ccc(O)cc1)NC(=O)[C@H](C)NC(=O)[C@H](Cc1c[nH]c2ccccc12)NC(=O)[C@H](Cc1ccccc1)NC(=O)[C@@H](NC(=O)[C@@H](N)CO)[C@@H](C)O)[C@@H](C)O)[C@@H](C)O)C(=O)N[C@@H](C)C(=O)N1CCC[C@H]1C(=O)NCC(=O)N[C@@H](CC(=O)O)C(=O)N[C@@H](Cc1ccc(O)cc1)C(=O)O	·	·	·	0	·
C=C(CN(C)C)C(=O)c1cc(OC)c(OC)cc1OC	2%	·	-9%	·	1.8µM*
CC(=O)NC(Cc1ccc(Cl)cc1)C(=O)NCC(N)C(=O)c1ccccc1 (centres undefined)	·	·	-5%	·	-1%
O=C(CCCCCN1CCN(c2ccccc2-c2ccccc2)CC1)NC1CCCc2ccccc21 (centres undefined)	·	-18%	29%[57.1 µM]	·	38%[57.1 µM]
CCCOC(=O)NCCCN(C)C	·	·	·	-1	·
COc1cc([C@@H]2c3cc4c(cc3C(OC3OC5COC(C)OC5C(O)C3O)C3COC(=O)[C@@H]32)OCO4)cc(OC)c1O (some centres undefined)	·	·	·	3	·
O=C(O)CCNc1cc(N2CCN(C(=O)c3ccco3)CC2)c2noc3c2c1C(=O)c1ccccc1-3	11%	52%	-8%	-25	35µM*
c1cc2c(cc1Cc1cncc(Cc3ccc4c(c3)OCO4)c1)OCO2	·	·	3%	·	23%
Cc1ccccc1CN1CCNC(=O)C1CC(=O)O (centres undefined)	6%	14%	5%	-2	71µM*
CCCCC/C=C\C/C=C\CCCCCCCCCC(=O)NC(C)C(=O)O (centres undefined)	·	·	·	-1	·
O=C(N/N=C/c1ccccn1)c1sc2ccccc2c1Cl	3%	-6%	-10%	-3	-9%
Cc1cc(C)nc(SCc2cc(=O)c(OC(=O)c3ccc(S(=O)(=O)N(C)C)cc3)co2)n1	0%	-2%	-2%	-2	50µM*
CC1=NN(c2ccc(C(=O)O)c(N)c2)C(=O)C1	-10%	-3%	1%[57.1 µM]	-37*	-3%[57.1 µM]
CCCCn1c(SCC(=O)c2ccc3c(c2)OCCO3)nnc1-c1ccco1	4%	-32%	-4%	1	7.1µM*
CNCc1cc2ccc(C)cc2[nH]c1=O	6%	-13%	8%	0	25µM*
